Measurements taken from the supplement of paper PMC11732987, “Enantioselective OTUD7B fragment discovery through chemoproteomics screening and high-throughput optimisation” (Communications Chemistry, 2025).

What was measured:
Assay in all cases: log2 ratio of Biotin-Ahx-Ub-VS probe labelling (fragment/DMSO); higher = less target engagement (more negative = stronger competition), active = hit call of the paper (q ≤ 0.05, log2 ratio ≤ -1)
Conditions in all cases: compound concentration: 200 uM; treatment time: 3 h
USP34 = USP34 (UniProt Q70CQ2)
Sequence of USP34 (Q70CQ2 whole entry, the tested form may be a part): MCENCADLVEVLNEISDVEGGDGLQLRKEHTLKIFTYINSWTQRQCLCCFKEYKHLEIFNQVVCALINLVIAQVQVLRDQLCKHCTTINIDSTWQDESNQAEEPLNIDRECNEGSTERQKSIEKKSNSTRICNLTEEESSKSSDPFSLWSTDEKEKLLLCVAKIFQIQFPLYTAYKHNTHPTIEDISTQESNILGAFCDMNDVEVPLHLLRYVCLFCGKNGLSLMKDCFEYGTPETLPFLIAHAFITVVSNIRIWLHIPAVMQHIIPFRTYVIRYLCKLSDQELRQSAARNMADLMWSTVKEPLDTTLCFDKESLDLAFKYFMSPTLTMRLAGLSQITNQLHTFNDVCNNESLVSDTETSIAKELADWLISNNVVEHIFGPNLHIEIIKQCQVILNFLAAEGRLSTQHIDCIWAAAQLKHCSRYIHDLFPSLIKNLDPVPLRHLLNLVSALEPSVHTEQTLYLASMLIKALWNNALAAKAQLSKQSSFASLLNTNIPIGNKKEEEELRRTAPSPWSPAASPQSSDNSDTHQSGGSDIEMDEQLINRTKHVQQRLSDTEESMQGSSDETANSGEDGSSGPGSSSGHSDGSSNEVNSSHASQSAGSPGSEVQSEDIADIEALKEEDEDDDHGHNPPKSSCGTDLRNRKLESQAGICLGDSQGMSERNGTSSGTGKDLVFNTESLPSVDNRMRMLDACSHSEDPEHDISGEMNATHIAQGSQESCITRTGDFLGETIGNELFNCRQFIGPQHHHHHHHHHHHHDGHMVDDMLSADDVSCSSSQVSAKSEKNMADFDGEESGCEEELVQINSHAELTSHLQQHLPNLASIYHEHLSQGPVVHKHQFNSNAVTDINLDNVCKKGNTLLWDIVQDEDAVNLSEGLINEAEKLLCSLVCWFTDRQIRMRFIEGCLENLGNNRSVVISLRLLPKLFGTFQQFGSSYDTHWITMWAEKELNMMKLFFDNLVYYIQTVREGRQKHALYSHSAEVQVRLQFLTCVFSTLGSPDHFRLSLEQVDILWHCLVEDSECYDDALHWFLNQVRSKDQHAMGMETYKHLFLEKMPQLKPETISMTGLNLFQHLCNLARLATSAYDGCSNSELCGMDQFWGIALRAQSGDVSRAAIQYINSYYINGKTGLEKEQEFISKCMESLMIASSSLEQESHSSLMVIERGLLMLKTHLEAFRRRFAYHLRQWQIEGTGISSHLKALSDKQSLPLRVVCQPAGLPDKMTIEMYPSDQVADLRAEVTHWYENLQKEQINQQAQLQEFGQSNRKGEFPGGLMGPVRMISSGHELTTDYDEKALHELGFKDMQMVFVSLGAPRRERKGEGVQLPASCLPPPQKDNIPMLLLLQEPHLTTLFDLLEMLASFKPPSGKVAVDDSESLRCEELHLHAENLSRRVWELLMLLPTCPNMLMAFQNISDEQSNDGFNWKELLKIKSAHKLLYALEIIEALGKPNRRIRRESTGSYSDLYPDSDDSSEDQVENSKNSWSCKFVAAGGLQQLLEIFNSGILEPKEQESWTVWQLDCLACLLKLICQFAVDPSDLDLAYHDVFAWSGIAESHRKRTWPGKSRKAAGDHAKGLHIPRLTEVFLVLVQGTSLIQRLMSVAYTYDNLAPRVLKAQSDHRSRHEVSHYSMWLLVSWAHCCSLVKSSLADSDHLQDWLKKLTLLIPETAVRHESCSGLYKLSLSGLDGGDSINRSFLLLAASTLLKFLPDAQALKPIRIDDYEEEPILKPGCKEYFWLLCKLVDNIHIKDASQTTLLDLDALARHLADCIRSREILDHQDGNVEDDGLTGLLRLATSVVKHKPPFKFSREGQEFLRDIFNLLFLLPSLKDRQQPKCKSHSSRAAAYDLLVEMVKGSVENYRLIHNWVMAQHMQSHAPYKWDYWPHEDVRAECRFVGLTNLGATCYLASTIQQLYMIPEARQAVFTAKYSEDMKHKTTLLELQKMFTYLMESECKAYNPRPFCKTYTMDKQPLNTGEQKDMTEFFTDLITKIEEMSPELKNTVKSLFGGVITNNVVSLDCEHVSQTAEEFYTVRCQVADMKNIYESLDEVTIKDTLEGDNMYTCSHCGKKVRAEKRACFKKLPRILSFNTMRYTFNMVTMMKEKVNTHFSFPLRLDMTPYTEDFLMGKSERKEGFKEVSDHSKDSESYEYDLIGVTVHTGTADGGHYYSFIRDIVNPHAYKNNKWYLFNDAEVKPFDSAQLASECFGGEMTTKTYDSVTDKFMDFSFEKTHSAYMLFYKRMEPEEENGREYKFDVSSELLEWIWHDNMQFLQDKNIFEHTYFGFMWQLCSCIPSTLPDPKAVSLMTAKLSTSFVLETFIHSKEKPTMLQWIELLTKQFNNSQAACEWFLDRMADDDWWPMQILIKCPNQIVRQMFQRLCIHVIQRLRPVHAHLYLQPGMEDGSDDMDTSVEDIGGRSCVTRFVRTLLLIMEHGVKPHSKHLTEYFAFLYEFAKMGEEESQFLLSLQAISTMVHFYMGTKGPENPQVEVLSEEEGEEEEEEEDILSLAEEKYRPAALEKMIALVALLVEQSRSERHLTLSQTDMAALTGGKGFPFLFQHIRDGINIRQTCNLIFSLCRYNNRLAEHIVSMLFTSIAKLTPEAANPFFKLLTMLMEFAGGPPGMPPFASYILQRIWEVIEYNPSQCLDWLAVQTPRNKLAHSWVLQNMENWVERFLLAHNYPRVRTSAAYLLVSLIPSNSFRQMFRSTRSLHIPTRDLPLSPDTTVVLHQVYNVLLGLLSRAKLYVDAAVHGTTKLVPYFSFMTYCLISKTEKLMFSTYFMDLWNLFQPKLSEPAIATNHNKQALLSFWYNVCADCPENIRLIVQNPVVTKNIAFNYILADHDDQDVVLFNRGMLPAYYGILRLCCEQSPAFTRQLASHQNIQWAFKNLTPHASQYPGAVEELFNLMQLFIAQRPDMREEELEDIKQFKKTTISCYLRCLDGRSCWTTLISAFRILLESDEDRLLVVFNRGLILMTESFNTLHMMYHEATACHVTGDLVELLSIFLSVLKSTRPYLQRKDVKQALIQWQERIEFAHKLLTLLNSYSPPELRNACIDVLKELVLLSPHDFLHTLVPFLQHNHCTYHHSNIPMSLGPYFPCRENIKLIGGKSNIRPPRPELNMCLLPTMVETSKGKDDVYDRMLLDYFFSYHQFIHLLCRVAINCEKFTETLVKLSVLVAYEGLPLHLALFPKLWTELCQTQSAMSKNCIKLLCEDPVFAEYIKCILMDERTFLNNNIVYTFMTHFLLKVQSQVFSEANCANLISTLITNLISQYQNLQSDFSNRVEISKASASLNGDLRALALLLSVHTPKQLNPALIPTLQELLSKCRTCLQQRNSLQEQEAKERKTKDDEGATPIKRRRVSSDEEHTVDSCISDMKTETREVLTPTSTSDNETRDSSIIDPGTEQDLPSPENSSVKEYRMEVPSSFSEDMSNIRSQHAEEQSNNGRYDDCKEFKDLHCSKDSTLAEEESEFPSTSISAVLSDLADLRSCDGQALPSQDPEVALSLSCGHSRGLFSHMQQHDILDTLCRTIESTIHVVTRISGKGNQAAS
Method in brief: (§1)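 The table lists average log2 ratios of fragment over vehicle, from an unpaired t-test on global-median-normalised Spectronaut label-free quantities. Proteins with ≥2 unique peptides were used. Samples were HEK293T lysate (495 µg) treated in triplicate with fragment at 200 µM or vehicle for 3 h, then with Biotin-Ahx-Ub-VS (0.5 µM final) for 1 h, with labelled DUBs NeutrAvidin-enriched and run by diaPASEF LC-MS/MS.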

USP36 = molecular target: T1, USP36 (UniProt Q9P275)
T1 sequence (whole entry): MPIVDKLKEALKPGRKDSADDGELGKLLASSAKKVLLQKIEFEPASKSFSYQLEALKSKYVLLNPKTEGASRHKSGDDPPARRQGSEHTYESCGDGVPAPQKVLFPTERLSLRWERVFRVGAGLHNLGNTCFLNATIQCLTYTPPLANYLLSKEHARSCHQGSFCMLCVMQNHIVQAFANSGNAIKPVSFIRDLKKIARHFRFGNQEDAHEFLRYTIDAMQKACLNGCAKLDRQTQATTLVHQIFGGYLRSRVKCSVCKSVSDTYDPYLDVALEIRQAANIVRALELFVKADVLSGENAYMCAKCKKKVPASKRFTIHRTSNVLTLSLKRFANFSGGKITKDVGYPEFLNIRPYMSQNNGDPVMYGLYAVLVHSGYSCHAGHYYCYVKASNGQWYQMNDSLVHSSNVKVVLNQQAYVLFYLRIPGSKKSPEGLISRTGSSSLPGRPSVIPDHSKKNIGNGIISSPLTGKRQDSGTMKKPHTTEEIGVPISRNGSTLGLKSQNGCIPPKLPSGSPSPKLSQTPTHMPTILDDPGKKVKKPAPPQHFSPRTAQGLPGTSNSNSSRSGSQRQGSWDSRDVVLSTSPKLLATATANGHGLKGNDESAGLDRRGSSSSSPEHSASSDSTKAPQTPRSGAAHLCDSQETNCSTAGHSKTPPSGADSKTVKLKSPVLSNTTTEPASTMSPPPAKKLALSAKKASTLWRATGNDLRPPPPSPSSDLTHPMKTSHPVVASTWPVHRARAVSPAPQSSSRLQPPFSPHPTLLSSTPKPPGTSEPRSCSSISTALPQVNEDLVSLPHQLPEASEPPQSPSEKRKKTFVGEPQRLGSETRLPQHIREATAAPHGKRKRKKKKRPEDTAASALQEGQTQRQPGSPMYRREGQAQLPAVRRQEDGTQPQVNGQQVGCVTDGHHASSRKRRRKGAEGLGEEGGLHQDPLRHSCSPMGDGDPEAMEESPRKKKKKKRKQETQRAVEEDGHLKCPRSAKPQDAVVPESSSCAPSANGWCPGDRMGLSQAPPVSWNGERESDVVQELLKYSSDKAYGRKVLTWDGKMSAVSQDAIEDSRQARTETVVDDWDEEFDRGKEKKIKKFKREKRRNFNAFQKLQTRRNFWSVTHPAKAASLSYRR
Method in brief: as §1

USP38 = molecular target: T2, USP38 (UniProt Q8NB14)
T2 sequence (whole entry): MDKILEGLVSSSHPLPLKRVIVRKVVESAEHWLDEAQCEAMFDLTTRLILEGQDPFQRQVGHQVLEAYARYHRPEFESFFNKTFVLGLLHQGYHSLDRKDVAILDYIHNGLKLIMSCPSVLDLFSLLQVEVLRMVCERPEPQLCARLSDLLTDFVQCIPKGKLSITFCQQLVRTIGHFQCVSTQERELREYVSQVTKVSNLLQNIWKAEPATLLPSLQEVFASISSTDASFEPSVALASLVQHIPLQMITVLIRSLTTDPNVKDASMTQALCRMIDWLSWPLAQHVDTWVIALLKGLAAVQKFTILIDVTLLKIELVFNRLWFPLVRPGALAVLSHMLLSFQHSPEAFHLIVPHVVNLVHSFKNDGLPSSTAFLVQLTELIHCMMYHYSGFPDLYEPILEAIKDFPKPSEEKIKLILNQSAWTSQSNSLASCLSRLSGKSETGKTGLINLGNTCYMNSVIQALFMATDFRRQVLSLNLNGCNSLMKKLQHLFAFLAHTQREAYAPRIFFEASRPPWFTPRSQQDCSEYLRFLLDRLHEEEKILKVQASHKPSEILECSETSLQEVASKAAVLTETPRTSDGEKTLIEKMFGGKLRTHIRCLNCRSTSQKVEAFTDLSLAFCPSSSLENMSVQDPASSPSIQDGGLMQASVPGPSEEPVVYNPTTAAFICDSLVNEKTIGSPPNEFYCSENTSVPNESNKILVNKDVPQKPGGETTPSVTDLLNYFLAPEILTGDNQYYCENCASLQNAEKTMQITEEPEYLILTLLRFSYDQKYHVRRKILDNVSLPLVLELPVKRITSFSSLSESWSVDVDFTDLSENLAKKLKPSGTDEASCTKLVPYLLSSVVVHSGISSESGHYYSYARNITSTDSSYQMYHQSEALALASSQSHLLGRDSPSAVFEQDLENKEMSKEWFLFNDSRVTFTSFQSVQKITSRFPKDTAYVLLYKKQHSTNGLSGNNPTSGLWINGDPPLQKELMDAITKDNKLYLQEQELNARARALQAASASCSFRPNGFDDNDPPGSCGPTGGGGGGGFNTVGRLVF
Method in brief: as §1

USP39 = molecular target: T3, USP39 (UniProt Q53GS9)
T3 sequence (whole entry): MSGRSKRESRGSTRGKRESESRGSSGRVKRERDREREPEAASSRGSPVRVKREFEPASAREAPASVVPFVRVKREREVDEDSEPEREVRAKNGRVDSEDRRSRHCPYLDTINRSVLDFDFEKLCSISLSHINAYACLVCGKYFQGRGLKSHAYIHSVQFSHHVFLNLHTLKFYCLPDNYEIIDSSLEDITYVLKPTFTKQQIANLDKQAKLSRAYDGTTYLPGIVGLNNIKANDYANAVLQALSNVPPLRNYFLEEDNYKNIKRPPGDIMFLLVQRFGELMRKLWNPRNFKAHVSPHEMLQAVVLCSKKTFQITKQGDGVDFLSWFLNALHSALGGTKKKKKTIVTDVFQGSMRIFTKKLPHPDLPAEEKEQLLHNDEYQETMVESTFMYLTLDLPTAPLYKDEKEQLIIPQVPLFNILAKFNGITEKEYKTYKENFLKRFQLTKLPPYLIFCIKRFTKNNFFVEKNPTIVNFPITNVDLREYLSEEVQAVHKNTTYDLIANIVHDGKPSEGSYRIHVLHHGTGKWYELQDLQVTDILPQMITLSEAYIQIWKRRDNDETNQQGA
Method in brief: as §1

USP4 = molecular target: T4, USP4 (UniProt Q13107)
T4 sequence (whole entry): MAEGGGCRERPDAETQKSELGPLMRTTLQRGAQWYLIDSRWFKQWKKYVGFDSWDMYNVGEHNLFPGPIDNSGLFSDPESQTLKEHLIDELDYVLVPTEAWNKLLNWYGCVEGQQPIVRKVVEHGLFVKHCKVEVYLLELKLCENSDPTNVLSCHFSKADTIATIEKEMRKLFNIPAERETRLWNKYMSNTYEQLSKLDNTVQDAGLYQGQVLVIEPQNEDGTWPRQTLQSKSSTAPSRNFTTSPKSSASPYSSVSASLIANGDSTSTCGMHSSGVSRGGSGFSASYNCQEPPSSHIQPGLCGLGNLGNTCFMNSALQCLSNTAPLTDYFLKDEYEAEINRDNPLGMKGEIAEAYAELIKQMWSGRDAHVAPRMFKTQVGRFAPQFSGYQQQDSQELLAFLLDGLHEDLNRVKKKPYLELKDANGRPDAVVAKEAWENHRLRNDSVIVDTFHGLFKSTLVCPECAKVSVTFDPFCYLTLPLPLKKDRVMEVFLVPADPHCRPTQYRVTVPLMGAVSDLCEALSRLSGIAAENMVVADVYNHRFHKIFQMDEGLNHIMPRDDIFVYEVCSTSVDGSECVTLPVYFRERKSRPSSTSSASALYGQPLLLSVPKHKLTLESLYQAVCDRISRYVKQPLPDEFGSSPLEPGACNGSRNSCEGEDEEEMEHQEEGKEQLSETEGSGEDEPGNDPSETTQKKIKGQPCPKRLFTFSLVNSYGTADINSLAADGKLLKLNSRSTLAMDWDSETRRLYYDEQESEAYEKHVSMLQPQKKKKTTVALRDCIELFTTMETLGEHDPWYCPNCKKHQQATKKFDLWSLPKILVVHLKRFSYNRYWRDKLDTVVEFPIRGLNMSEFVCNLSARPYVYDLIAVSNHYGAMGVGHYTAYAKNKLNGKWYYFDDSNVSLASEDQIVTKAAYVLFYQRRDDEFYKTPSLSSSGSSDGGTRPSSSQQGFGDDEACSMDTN
Method in brief: as §1

Measured: log2 ratio of Biotin-Ahx-Ub-VS probe labelling

O=C(O)C1Cc2ccccc2CN1C(=O)CCl (stereo not given)
inactive: USP34 -0.101 | USP36 -0.224 | USP38 -0.252 | USP39 -0.281 | USP4 -0.207
